Rab9 promoter act: qHTS Assay for Rab9 Promoter Activators; Huh7 Rab9 promoter-luciferase reporter, luminescence, 24 h; AID 485297, 2010; Potency, µM (top dose mostly 9.22 µM), for the others: top-dose activation, negative = inhibition, hits mostly activators; 2.8% of 320,000 active; further: % of control where 0% means no effect; nearly all actives have a fitted effect of over 60% in size
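Huh7 cells stably carrying Rab9 promoter–luciferase reporter, plated 1500 cells/well, compound added after 2 h and incubated 24 h at 37 °C; luciferase luminescence then read after 10 min with detection reagent.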
NPC1 promoter act: qHTS Assay for NPC1 Promoter Activators | Huh7 NPC1 promoter luciferase reporter, 24 h | Potency, µM (doses to about 9.22 µM), without a hit: at the top dose activation, hits mostly activators | 2.4% of 320,000 active | AID 485313, 2010; further: % of control where 0% means no effect; nearly all actives have a fitted effect of over 60% in size
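Luminescence read-out of NPC1 promoter-driven luciferase in stably transfected Huh7 cells; compounds delivered in DMSO and left 24 h at 37C, 5% CO2, qHTS titration format.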
FLuc modulator: qHTS profiling assay for firefly luciferase inhibitor/activator using purifed enzyme and Km concentrations of substrates (counterscreen for miR-21 project). Potency, µM (series often up to 57.5 µM), inactives show at the top dose activity change, negative = inhibition, most hits filed as inhibitors. AID 588342, 2011. 6.9% of 360,000 active. purified FLuc, Km substrates, luminescence inhibition;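 further: plate controls were vehicle for no effect and reference inhibitor for full effect; nearly all actives have a fitted effect of over 55% in size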
Target sequence (P08659 whole entry, looked up): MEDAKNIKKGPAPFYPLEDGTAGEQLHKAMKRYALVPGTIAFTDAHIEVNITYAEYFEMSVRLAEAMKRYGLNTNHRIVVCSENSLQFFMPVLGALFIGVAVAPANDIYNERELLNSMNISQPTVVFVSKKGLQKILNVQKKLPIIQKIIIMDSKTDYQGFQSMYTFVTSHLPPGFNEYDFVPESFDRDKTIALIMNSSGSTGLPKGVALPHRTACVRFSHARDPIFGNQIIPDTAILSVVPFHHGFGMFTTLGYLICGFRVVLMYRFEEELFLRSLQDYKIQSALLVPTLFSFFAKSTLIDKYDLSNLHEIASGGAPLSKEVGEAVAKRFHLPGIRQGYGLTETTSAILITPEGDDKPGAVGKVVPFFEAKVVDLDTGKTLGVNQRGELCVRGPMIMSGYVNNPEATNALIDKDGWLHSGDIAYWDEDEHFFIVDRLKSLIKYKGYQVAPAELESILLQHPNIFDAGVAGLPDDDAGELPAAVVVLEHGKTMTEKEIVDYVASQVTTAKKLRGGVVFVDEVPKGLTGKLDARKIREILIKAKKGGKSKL
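Biochemical qHTS of compounds, final roughly 60 µM downward over six points, against 10 nM purified firefly luciferase using Km concentrations of substrates (10 uM D-luciferin, 10 uM ATP) in Tris acetate pH 7.5 buffer; luminescence output.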
SMN2 splice up: qHTS Assay for Enhancers of SMN2 Splice Variant Expression; AID 1458, 2008; Potency, µM (titrated, usually from 46.1 µM), for inactives: at the highest dose activity change, positive = activation, most hits filed as activators; 2.8% of 210,000 active; HEK293 SMN2-luciferase splicing reporter, luminescence, 30-36 h; further: % of control where 0% means no effect; nearly all actives have a fitted effect of over 55% in size
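HEK293 cells carry an SMN2 minigene-luciferase reporter in which exon 7 inclusion puts luciferase in frame. Cells were seeded at 2000 cells/well, attached for 10-12 hours, then exposed to compounds for 30-36 hours at 37C before ONE-Glo luminescence.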
ELG1 genotoxic: qHTS screen for small molecules that induce genotoxicity in human embryonic kidney (HEK293T) cells expressing luciferase-tagged ELG1; HEK293T ELG1-luciferase reporter, luminescence, 16 h; Potency, µM (doses to about 46 µM), for inactives: at the top dose activity change, positive = activation, hits mostly activators; 1.3% of 330,000 active; further: % of control where 0% means no effect; nearly all actives have a fitted effect of over 60% in size
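Step 1: seed 2,000 HEK293T ELG1-luciferase cells per well. Step 2: add compound or DMSO, incubate 16 hr at 37 °C. Step 3: ONE-Glo, 30 min at room temperature, read luminescence.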
ELG1 DNA repair: qHTS screen for small molecules that inhibit ELG1-dependent DNA repair in human embryonic kidney (HEK293T) cells expressing luciferase-tagged ELG1. HEK293T ELG1-luciferase reporter, luminescence, 16 h; DNA damage induced by 5-fluorouridine. Potency, µM (highest dose often 46.1 µM), without a hit: top-dose activity change, negative = inhibition, most hits filed as inhibitors. 2.3% of 330,000 active. AID 504467, 2011; further: on the % scale 0 is the no-effect control and ±100 the full control effect; nearly all actives have a fitted effect of over 55% in size
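Cells (2,000 per well) received 5-fluorouridine plus test compound or DMSO and were incubated 16 hr at 37 °C, 5% CO2. Luciferase activity was read by luminescence 30 min after ONE-Glo addition; signal suppression marked inhibition of damage-induced ELG1 function.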
Starred values were filed as active, the others as inactive; ? = inconclusive; nt = not tested or not shown; [ ] = remark or other dose. Rows were chosen to be rich in hits. Some 9.2% of all compounds tested hit in one or more screens of this group. The call rests on the fitted dose curve; in most records, active means well fitted curve in the direction sought with a large enough effect; inconclusive means small, poorly fitted or top-dose-only effect, or another doubt; inactive means no such curve, though single readings can be large; an effect the other way counts as inactive or inconclusive. Potency means the concentration at half of the fitted maximal effect.

SMILES	Rab9 promoter act	NPC1 promoter act	FLuc modulator	SMN2 splice up	ELG1 genotoxic	ELG1 DNA repair
CCCCNC(=O)c1cc(-c2ccc(OC)c(OC)c2)on1	16.2%	14.0%	-11.0%	-2.0%	12.3%	?
N#C/C(=C\c1ccc[nH]1)C(=O)c1ccccc1	4.5%	-1.4%	16.9µM*	nt	17.9%	?
CC(Cc1ccccc1)C(=O)NCCc1c[nH]c2ccccc12 (stereo not given)	nt	nt	nt	2.3%	nt	nt
Cc1ccc(-n2ncc3c(=O)n(CC(=O)N4CCCc5ccccc54)cnc32)cc1C	-0.2%	1.0%	3.8%	-52.6%	-6.5%	23.1µM*
O=C(Cn1cnc2ccccc2c1=O)c1ccc2c(c1)OCCO2	1.26µM*	2µM*	6.01µM*	11.2µM*	?	?
Cc1cc2nc(CO)[nH]c2cc1C	-3.5%	-1.4%	-10.5%	nt	5.3%	22.4%
Cc1ccc(C(=O)CC(=O)c2cc(Cl)ccc2O)cc1	19.3%	18.7%	16.9µM*	26.0%	14.6µM*	?
CCN1CCc2nc3sc(C(=O)c4ccccc4)c(N)c3cc2C1	nt	nt	9.53µM*	-11.7%	nt	nt
Cc1cc(N2CCC(C)CC2)nc2cccc(O)c12	3.5%	3.7%	23.9µM*	-24.2%	8.3%	4.8%
COCC1CCN(C(=O)c2cc(COc3cncc(Cl)c3)on2)C1 (stereo not given)	2.6%	-1.7%	0.0%	nt	-4.6%	?
Cc1nc2ccccn2c1/C(O)=C1\C(=O)C(=O)N(CCN2CCOCC2)C1c1cccs1 (stereo not given)	-4.9%	-2.7%	2.7%	5.1%	0.5%	-8.5%
O=C(O)C1CCN(c2ccc(Cl)nn2)CC1	1.5%	-13.7%	-4.0%	-8.3%	-1.9%	1.3%
O=C1CC(=Nc2ccccc2)NN1c1ccccc1	1.4%	-0.6%	16.9µM*	-2.2%	-6.1%	-1.1%
Cc1ccc(NC(=O)C(=O)N2CCCC2)cc1Cl	2.82µM*	3.16µM*	2.13µM*	10µM*	?	?
CCc1nnc(NC(=O)CSc2nnc(C)n2-c2ccc(C)cc2)s1	-3.4%	0.0%	4.3%	-2.7%	-5.2%	-12.9%
O=C(c1ccco1)N1CCN(c2ccc(Cl)cc2)CC1	?	?	16.9µM*	11.2µM*	?	?
COc1cc(C(CC(=O)Nc2ccc(F)cc2F)N2Cc3ccccc3C2=O)cc(OC)c1OC (stereo not given)	nt	nt	-11.6%	nt	nt	nt
Nc1ccccc1N=Nc1ccccc1N	1.58µM*	1.58µM*	5.36µM*	nt	?	?
CCc1cccc(NC(=S)N2CCC(c3ccccc3)C2)c1 (stereo not given)	?	?	23.9µM*	68.4%	13.6%	?
CC(C)N1CCc2c(sc(NC(=O)C3CCCCC3)c2C(N)=O)C1	-4.9%	-1.1%	7.6%	nt	1.9%	?
C=CCNS(=O)(=O)c1ncnc2nc[nH]c12	nt	nt	nt	-1.7%[9.22 µM]	nt	nt
COC(=O)CC1C(C)(C)C2(O)OC34CC2C(=O)[C@@]1(C)C3CC[C@]1(C)C4=CC(=O)OC1c1ccoc1 (stereo not given in full)	nt	nt	nt	-15.7%	nt	nt
O=C(NCc1nnc2c(C(F)(F)F)cc(Cl)cn12)c1ccc2c(c1)OCO2	1.0%	0.8%	-0.9%	nt	0.2%	12.4%
O=C(CSc1nnc(C2CC2)n1C1CC1)Nc1cccc(Br)c1	-3.5%	-1.1%	nt	nt	-1.6%	-1.6%
O=C(Nc1cccc(-n2cnnn2)c1)c1cc(Cl)nc(Cl)c1	1.4%	1.3%	0.3%	nt	-1.5%	1.3%
SMILES	Rab9 promoter act	NPC1 promoter act	FLuc modulator	SMN2 splice up	ELG1 genotoxic	ELG1 DNA repair
Cc1cccnc1Nc1nc(-c2ccc(F)cc2)cs1	2.82µM*	1.41µM*	2.69µM*	nt	13µM*	?
Cc1ccc2c(c1)N(C(=O)NCc1ccccc1)CCO2	nt	nt	-1.1%	nt	nt	nt
Cc1ccc(-c2nc3cccnc3s2)cc1NS(=O)(=O)c1ccc2c(c1)OCCO2	-2.7%	8.1%	-12.8%	?	15.3%	?
COC(=O)c1nn(-c2ccc3c(c2)CCN3C(C)=O)cc1O	3.16µM*	0.501µM*	0.536µM*	?	?	-19.1%
CCN(CC)c1ccc(/C=C(/C#N)C(=O)NCc2ccccc2)o1	?	23.4%	23.9µM*	nt	14.8%	?
CC(C)(C)C(=O)/C=C(\N)c1ccccn1	-0.1%	-0.5%	-8.2%	13.3%	4.9%	?
CC(=O)c1c(C)[nH]c(C(=O)Nc2cccc(S(=O)(=O)N(C)c3ccccc3)c2)c1C	-7.1%	-12.9%	-8.8%	nt	-17.0%	?
O=C(Cn1cnc2ccccc2c1=O)NCc1ccc2c(c1)OCO2	-7.4%	1.5%	-2.7%	-2.0%	-0.4%	3.1%
Oc1cccc(Nc2nc(O)c(/C=C3\C=Nc4ccccc43)s2)c1	6.8%	3.0%	21.3µM*	nt	?	?
CSc1ccccc1C(=O)Nc1nc2ccccc2[nH]1	4.47µM*	3.16µM*	?	14.1µM*	?	?
O=C1NC(Cc2ccccc2)c2nc3cc(F)ccc3c(=O)n2-c2cc(Cl)ccc21 (stereo not given)	-8.9%	2.3%	7.9%	nt	1.1%	15.1%
CCNC(=O)COc1ccc(OCc2ccccc2)cc1	18.1%	9.9%	?	10.4%	8.2%	?
Nn1c(SCc2ccc(F)cc2)nnc1-c1ccccn1	29.1%	16.5%	?	nt	13.6%	?
COc1ccc(-c2noc(N3CCN(c4ccc(C)cc4)C(C)C3)n2)cc1OC (stereo not given)	nt	nt	-0.7%	nt	nt	nt
CCOC(=O)c1ccc(N=c2scc(C)n2CC)cc1	2µM*	?	10.7µM*	25.1µM*	?	?
CC(C)Cc1ccc(/C=C/C(=O)NC2CC2)cc1	3.55µM*	?	4.78µM*	?	16.4µM*	?
CCN(CC)c1ccc(NC(=O)c2ccc3c(c2)OCO3)cc1	2.24µM*	?	6.75µM*	nt	?	?
COc1cc(CC(CC(=O)O)CC(C)OCc2ccccc2)cc(OC)c1 (stereo not given)	-4.6%	-0.7%	6.5%	1.6%	-0.4%	5.9%
C=CCn1c(SCC(=O)N2CCOCC2)nc2sc3c(c2c1=O)CCCC3	-8.0%	-1.3%	5.0%	11.0%	-11.0%	18.4µM*

High-throughput results deposited in PubChem BioAssay by National Center for Advancing Translational Sciences (NCATS).
